The full ranking holds about 33,000 sequences; the median of “E-score (-0.5 to 0.5)” is about -0.036, and the highest 2% start at about 0.37. The sample holds the highest values, similar sequences and a random draw of the others, so the mix is not that of the screen.
target: T1, Yer064c (UniProt P40041); assay: PBM E-score (8-mer binding enrichment) (E-score (-0.5 to 0.5)); higher = stronger / more preferred TF binding; conditions: protein concentration: 200 nM; construct: GST-full length
T1 sequence: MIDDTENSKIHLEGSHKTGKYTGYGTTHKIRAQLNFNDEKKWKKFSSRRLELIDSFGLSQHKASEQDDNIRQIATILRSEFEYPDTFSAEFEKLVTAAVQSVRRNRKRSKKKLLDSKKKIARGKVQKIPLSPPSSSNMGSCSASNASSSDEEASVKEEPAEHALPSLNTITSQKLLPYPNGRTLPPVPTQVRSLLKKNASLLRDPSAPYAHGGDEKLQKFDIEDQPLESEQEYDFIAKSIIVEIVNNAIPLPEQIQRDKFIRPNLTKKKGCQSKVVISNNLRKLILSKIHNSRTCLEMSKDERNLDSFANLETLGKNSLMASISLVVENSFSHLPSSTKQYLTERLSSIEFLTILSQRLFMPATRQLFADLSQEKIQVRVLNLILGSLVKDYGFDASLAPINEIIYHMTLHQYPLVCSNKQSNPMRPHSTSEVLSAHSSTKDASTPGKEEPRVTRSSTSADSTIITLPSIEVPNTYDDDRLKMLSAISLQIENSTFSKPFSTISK
Protocol: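 Universal 'all 10-mer' protein binding microarrays (Agilent AMADID 015681) probed with GST-tagged S. cerevisiae TFs (full-length or DBD) made by in vitro transcription/translation (PURExpress), about 100-200 nM. Bound TF was detected with fluorescent anti-GST. Each ungapped 8-mer (which stands for itself and its reverse complement) is scored by the PBM enrichment score (E-score), a modified Wilcoxon-Mann-Whitney statistic from -0.5 to +0.5, computed with the Universal PBM Analysis Suite. Scale: above 0.35 generally sequence-specific binding.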

| Sequence | PBM E-score |
| --- | --- |
| AGTGATAC | 0.0829 |
| AGCGCCGA | -0.00218 |
| AGACTCGC | 0.336 |
| GCGCTTTA | -0.161 |
| AACAGTCA | 0.384 |
| CAGTACTC | 0.24 |
| ACGAGAAT | -0.125 |
| ACGGAGTG | -0.215 |
| CTTTGAGA | 0.179 |
| AATGGGCT | -0.041 |
| GACTACGC | 0.391 |
| CTAGTCAG | 0.418 |
| AGTAGCTG | 0.0121 |
| AAGAATAG | 0.0215 |
| CACTCGTA | -0.0316 |
| GGCAAGAC | -0.163 |
| CATCTCGG | 0.181 |
| GCACTGGC | -0.194 |
| AGTCTTAA | 0.387 |
| CAGTCTCC | 0.211 |
| CCCAAGCC | -0.171 |
| ATGTCATG | 0.214 |
| GTGGTTAA | 0.222 |
| GAAGAGTC | 0.426 |
| AAGCACTG | 0.0399 |

| Sequence | PBM E-score |
| --- | --- |
| AACTCAGC | 0.022 |
| CTCGACTA | 0.299 |
| CCTTAGCG | 0.0566 |
| AAGTCTTA | 0.213 |
| ACTCACTC | 0.371 |
| AGTCTTCG | 0.418 |
| ACTCATGC | 0.378 |
| CAGTCACC | 0.423 |
| CACTCCAC | 0.0622 |
| CACACCCA | 0.0764 |
| CTCTGGTC | -0.00298 |
| AGGTCACG | -0.143 |
| TGCTGAAA | -0.0596 |
| CTGAGTGC | -0.0835 |
| CCGTCCCG | -0.193 |
| CACGAGTA | 0.0787 |
| CCAGTCAC | 0.313 |
| AGGACTTA | 0.234 |
| CCCAGAGG | -0.276 |
| ACGGCGAG | 0.0206 |
| AAGGACTT | 0.0394 |
| AGGGACTA | 0.222 |
| CAGGGGCC | -0.269 |
| AAGAGCGG | -0.214 |
| TCTAATCA | 0.386 |

| Sequence | PBM E-score |
| --- | --- |
| AAACGAGA | 0.0214 |
| TAGTCGGA | 0.288 |
| CACAGTCA | 0.411 |
| AGTACCAC | 0.0908 |
| TGAAGCCA | 0.114 |
| CAGACTAC | 0.215 |
| CGCTGAAC | -0.0322 |
| GCGTCAAC | -0.156 |
| CGAGACTC | 0.369 |
| AGACGAAT | 0.00164 |
| CACTCTCA | -0.0477 |
| ATCGCACG | -0.0772 |
| CTGCGGAC | -0.0565 |
| ACCTGACT | 0.44 |
| CGCTATTC | -0.0435 |
| AGAAGTAT | 0.0717 |
| GGTCAATA | 0.108 |
| GCGGTTAC | 0.0193 |
| AAGGCAGG | -0.192 |
| ACTGCGTA | 0.0638 |
| AAAAGGAT | -0.0899 |
| CTAATCGC | 0.128 |
| AATGCGTA | 0.00743 |
| CAGAGTGG | -0.106 |
| CAACACAG | 0.0802 |

| Sequence | PBM E-score |
| --- | --- |
| ATGGCTCG | 0.237 |
| CCACTCAC | -0.0373 |
| AACGAGTC | 0.42 |
| GACTCCGA | 0.417 |
| CTTGAGAA | 0.136 |
| TGCATTAA | 0.0992 |
| GAATAGCC | -0.0409 |
| GACTCTCC | 0.411 |
| ATTGAGTA | 0.282 |
| GGTAATCA | 0.433 |
| GACCTTTA | -0.0143 |
| ATTTTTCG | 0.00581 |
| AGTACTCA | 0.393 |
| AAACACAC | 0.0803 |
| CACTACTC | 0.112 |
| ATTGACGA | 0.188 |
| AAAGGAAG | -0.0963 |
| AAAAACCC | -0.204 |
| ACTCTCAC | 0.173 |
| AAAAGAAC | -0.144 |
| GAATGCCA | -0.127 |
| CACGACGA | 0.044 |
| CCGTTATC | 0.0125 |
| GACTCCCC | 0.405 |
| ATAGGCAG | -0.0153 |

| Sequence | PBM E-score |
| --- | --- |
| AGGTCATC | 0.18 |
| ACAAGAGT | 0.149 |
| ATTAATTG | 0.238 |
| ACATGAAT | 0.175 |
| GGTTTACA | -0.0888 |
| CGTTATCC | -0.11 |
| TAGAGTCA | 0.469 |
| AAATCATC | 0.403 |
| ACTGAGTC | 0.477 |
| CAGGGGGC | -0.337 |
| TAGTCACA | 0.478 |
| AATCAGCG | 0.344 |
| TATAATCA | 0.387 |
| CATCACGA | 0.132 |
| GCGATTGA | 0.145 |
| AAGACTGA | 0.347 |
| ATTAGTTG | 0.118 |
| CCGGTGTA | -0.162 |
| CCGTACGA | -0.0292 |
| GGTCAGAA | -0.00031 |
| ATGTTATA | -0.0918 |
| AGAAGCAG | -0.1 |
| AAGTCATG | 0.465 |
| GTAATCAA | 0.325 |
| AATGAGTC | 0.485 |

| Sequence | PBM E-score |
| --- | --- |
| CCGATTAC | -0.132 |
| GAAGACTC | 0.446 |
| GAGACTGC | 0.217 |
| AGAGCTCG | -0.222 |
| GAAGTGCC | -0.336 |
| ACTTCGAA | 0.166 |
| GCGAGTCC | 0.262 |
| CACTACGA | 0.0996 |
| AAGACTTA | 0.33 |
| GAATAGTC | 0.38 |
| GCAGAACC | -0.118 |
| CAGACTCA | 0.396 |
| CGGTCATA | -0.0954 |
| AGTCATGA | 0.485 |
| AGAGTACA | 0.171 |
| CGTGATGA | 0.104 |
| CCCTTGAA | -0.0587 |
| AGAATCCC | 0.0788 |
| GCGTCACA | -0.13 |
| CTGATTGC | 0.274 |
| AACTACAC | 0.0443 |
| CACTCCGC | -0.0571 |
| ACATCGAT | 0.00682 |
| CATACGAC | 0.158 |
| ACGCGTGC | -0.0231 |

| Sequence | PBM E-score |
| --- | --- |
| ACAAGACA | -0.114 |
| AAGTCGCA | 0.257 |
| CCGGCAAG | -0.156 |
| GTACTCAA | 0.314 |
| AATCAATG | 0.236 |
| GTCGACTA | 0.335 |
| ATACAAGC | -0.123 |
| CGGGAGTA | -0.0367 |
| CACTACGC | -0.197 |
| ACGGATGG | 0.0552 |
| AGACTCCT | 0.337 |
| GACTATCC | 0.404 |
| ATGCCGAG | -0.0321 |
| ATAAAGAC | 0.196 |
| CACTAAAC | 0.108 |
| ACAAGGGA | -0.248 |
| CGTGATTC | 0.418 |
| ATGCTAGA | -0.0387 |
| CCCACATA | 0.0317 |
| CACTCAGC | -0.0645 |
| ATCTCTAA | 0.0574 |
| ACTCATAT | 0.368 |
| CAGGCGGC | 0.0353 |
| AATCATAA | 0.418 |
| GAGCACTC | -0.182 |

| Sequence | PBM E-score |
| --- | --- |
| CCAGACTA | 0.208 |
| CACTCAAA | 0.107 |
| CAAACCGC | -0.0599 |
| TAGTCGCA | 0.412 |
| ACTGACTG | 0.306 |
| ATGAATCC | 0.253 |
| ATGACTGC | 0.467 |
| CCCCAGGC | -0.41 |
| AATCAATC | 0.301 |
| GACTCGCC | 0.371 |
| AATTAGTA | 0.103 |
| ATTCACCG | 0.0472 |
| AGAATCGC | 0.127 |
| ATCATGAT | 0.378 |
| GCTAAAAA | 0.0668 |
| ATCGTCAA | 0.0919 |
| GATGGCTA | 0.359 |
| TACTCCGA | 0.0904 |
| CTTTAGAC | 0.108 |
| AGTCTCCA | 0.27 |
| GCGTAGCC | 0.074 |
| CGAAAAAA | 0.0432 |
| GATAGTCA | 0.476 |
| AGTCGTAC | 0.399 |
| ACTCAGAG | 0.302 |

| Sequence | PBM E-score |
| --- | --- |
| CTGTGGAA | 0.0224 |
| GGTCACTA | -0.234 |
| ATAAAAAA | 0.112 |
| GAACCGTC | -0.209 |
| CGGACTTA | 0.203 |
| ATTAGTCA | 0.484 |
| AAATGCCC | -0.188 |
| CTGGATTC | 0.00174 |
| CCTCATCC | -0.323 |
| CACTACCA | -0.0175 |
| ATATTGGC | -0.228 |
| AAGACTAT | 0.417 |
| GAGGTGAC | 0.224 |
| CTTACGTA | 0.131 |
| AGACGACT | 0.397 |
| TAGACTAA | 0.3 |
| TATTCCCA | 0.00714 |
| ACGATTGC | 0.0745 |
| CCAAGTTA | 0.0576 |
| AGACACCG | 0.11 |
| CTCATACA | 0.184 |
| AGCTACGG | -0.0957 |
